Hits are enriched below; roughly 7.4% of the tested compounds scored in any of these assays.
SNCA viab count = reduces viability of HEK-293 SNCA reporter cells; AID 1671193; Potency, µM (titrated, usually from 57.1 µM), inactives show at the highest dose activity change, negative = cytotoxicity, usual class: cytotoxic; 150,000 compounds, 0.12% hits; HEK-293-SNCA-luc viability, GF-AFC fluorescence, 24 h;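 further: 0% = DMSO-treated cells and -100% = medium-only wells without cells; nearly all actives have a fitted effect of over 30% in size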
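HEK-293-SNCA-luc cells (1500/well) plated 24 h, then exposed 24 h to a dilution series; GF-AFC added 30 min at 37C, fluorescence 405/540 nm; normalised to medium-only and DMSO wells, Hill fit.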
Luciferase inh = Photinus pyralis luciferase inhibition; P08659; purified P. pyralis luciferase, luminescence, biochemical; Potency, µM (top dose mostly 115 µM), actives largely listed as inhibitors; 76,000 compounds, 2.5% hits; further: on the % scale 0 is the no-effect control and ±100 the full control effect; nearly all actives have a fitted effect of over 65% in size
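Cell-free enzyme assay, 10nM P. pyralis luciferase, luciferin and ATP each at 10uM. Inhibition profiled over a 6-point titration, read as luminescence.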
SNCA expr inh = reduces expression of the alpha-synuclein gene | HEK-293 SNCA-luciferase knock-in, luminescence, 24 h | Potency, µM (series often up to 57.2 µM), for the others: at the top dose activity change, negative = inhibition, usual class: inhibitors | 140,000 compounds, 0.17% hits | AID 1671194;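 further: plate controls were DMSO cells for no effect and cell-free wells for full effect; nearly all actives have a fitted effect of over 45% in size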
NPR1 antag = blocks ANP-stimulated signaling of human Npr1 receptor; P16066; HEK293 hNpr1 GloSensor cGMP, ANP-stimulated luminescence; Potency, µM (doses to about 46.3 µM), inactives show at the top dose activity change, negative = inhibition, usual class: inhibitors; 76,000 compounds, 1.6% hits; calls by dose curve; further: on the % scale 0 is the no-effect control and ±100 the full control effect; nearly all actives have a fitted effect of over 60% in size
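Compound pre-incubated 30 min at room temperature on GloSensor-loaded HEK293 cells stably carrying hNpr1 and the pGS-40F cGMP biosensor. Stimulation uses hNppA at 0.1 nM final; luminescence is taken at baseline and 20 min post-agonist.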
NIH3T3 tox = kills NIH 3T3 cells | NIH 3T3 viability, CellTiter-Glo ATP luminescence, 48-72 h | Potency, µM (series often up to 96.7 µM), inactives show top-dose activity change, negative = cytotoxicity, hits mostly inhibitors | 94,000 compounds, 4.3% hits; further: on the % scale 0 is the no-effect control and ±100 the full control effect; nearly all actives have a fitted effect of over 55% in size
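Cytotoxicity was measured by CellTiter-Glo ATP luminescence after 48 or 72 h compound exposure at 37 °C. Mouse NIH 3T3 fibroblasts were seeded at 400 cells/well and dosed by 23 nL pin transfer.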
HEK293 tox = kills HEK 293 cells; HEK 293 viability, ATP luminescence (CellTiter-Glo), 48-72 h; Potency, µM (titrated, usually from 115 µM), inactives show at the highest dose activity change, negative = cytotoxicity, actives largely listed as inhibitors; 94,000 compounds, 6.6% hits; AID 1345083; further: on the % scale 0 is the no-effect control and ±100 the full control effect; nearly all actives have a fitted effect of over 60% in size
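HEK 293 cells seeded at 250 cells/well were exposed to compound for 48 or 72 hr at 37 degree Celsius. Viability taken as ATP content by CellTiter-Glo luminescence.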
Npr1 antag conf = confirmation of human Npr1 natriuretic peptide receptor antagonists; shares compounds with NPR1 antag; 1,400 compounds, 76% hits; HEK293 hNpr1 cGMP GloSensor luminescence, ANP-stimulated; AID 1347044; Potency, µM (top dose mostly 57.6 µM), for the others: at the highest dose activity change, negative = inhibition, hits mostly inhibitors; calls by dose curve; further: nearly all actives have a fitted effect of over 70% in size
Npr2 selectivity = selectivity test of Npr1 antagonists against human Npr2; shares compounds with NPR1 antag; HEK293 hNpr2 GloSensor cGMP luminescence, CNP-stimulated; Potency, µM (highest dose often 57.6 µM), without a hit: top-dose activity change, negative = inhibition, actives largely listed as inhibitors; 1,400 compounds, 67% hits; AID 1347046; calls by dose curve; further: nearly all actives have a fitted effect of over 70% in size
Target sequence (P20594 whole entry, looked up): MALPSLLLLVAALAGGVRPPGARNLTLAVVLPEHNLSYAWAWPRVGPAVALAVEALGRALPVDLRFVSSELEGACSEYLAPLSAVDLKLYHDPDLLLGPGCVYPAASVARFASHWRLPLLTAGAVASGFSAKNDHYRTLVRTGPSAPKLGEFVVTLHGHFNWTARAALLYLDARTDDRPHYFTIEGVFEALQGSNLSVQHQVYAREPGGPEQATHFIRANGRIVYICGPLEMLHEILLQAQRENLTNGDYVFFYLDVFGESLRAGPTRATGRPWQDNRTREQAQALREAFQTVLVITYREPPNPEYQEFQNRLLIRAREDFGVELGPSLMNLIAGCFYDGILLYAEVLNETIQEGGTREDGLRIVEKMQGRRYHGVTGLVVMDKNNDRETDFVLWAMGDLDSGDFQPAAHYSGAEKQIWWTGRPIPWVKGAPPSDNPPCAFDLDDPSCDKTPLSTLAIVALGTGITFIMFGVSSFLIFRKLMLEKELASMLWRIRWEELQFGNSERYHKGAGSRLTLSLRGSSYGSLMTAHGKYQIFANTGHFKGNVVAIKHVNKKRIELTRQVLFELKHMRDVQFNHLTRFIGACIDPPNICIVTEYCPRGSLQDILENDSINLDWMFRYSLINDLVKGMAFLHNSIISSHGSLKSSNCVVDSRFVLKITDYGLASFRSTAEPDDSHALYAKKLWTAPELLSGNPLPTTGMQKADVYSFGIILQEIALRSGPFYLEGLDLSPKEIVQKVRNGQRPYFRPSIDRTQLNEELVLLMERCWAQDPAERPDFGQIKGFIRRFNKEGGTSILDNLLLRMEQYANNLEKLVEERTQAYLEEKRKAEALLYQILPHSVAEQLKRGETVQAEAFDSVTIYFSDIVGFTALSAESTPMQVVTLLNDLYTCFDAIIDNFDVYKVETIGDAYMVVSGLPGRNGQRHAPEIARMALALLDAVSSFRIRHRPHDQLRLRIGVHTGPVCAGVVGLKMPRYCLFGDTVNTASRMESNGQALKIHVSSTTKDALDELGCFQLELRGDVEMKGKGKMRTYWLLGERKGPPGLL
FLuc inh counter = inhibits firefly luciferase, false Npr1 antagonist flag | Potency, µM (highest dose often 57.6 µM), for inactives: top-dose activity change, negative = inhibition, hits mostly inhibitors | shares compounds with NPR1 antag | AID 1347047 | purified FLuc enzyme, luminescence, Km substrate | 1,400 compounds, 0.7% hits; further: 0% is about no effect
GloSensor ctrl = control cell line activity, Npr1 antagonist counter-screen; Potency, µM (series often up to 57.6 µM), for the others: at the highest dose activity change, negative = inhibition, actives largely listed as inhibitors; shares compounds with NPR1 antag; 1,400 compounds, 69% hits; HEK293 GloSensor cGMP, SNP-stimulated, luminescence; calls by dose curve; further: on the % scale 0 is the no-effect control and ±100 the full control effect; nearly all actives have a fitted effect of over 70% in size
The depositor's hits bear a star; i = inactive; ? = inconclusive; . = no result shown; [ ] = remark or other dose. Unless noted, the call rests on the fitted dose curve; in most records, active means well fitted curve in the direction sought with a large enough effect; inconclusive means small, poorly fitted or top-dose-only effect, or another doubt; inactive means no such curve, though single readings can be large; an effect the other way counts as inactive or inconclusive. Potency means the concentration at half of the fitted maximal effect.

SMILES	SNCA viab count	Luciferase inh	SNCA expr inh	NPR1 antag	NIH3T3 tox	HEK293 tox	Npr1 antag conf	Npr2 selectivity	FLuc inh counter	GloSensor ctrl
COc1ccc2[nH]c3c(c2c1)CCNC31CCN(C(=O)c2sccc2C)CC1	2%[12.5 µM]	i	?	?	-31%	?	.	.	.	.
O=C(C1CC1)N1CC(Oc2ccc(-c3noc(C4CCOCC4)n3)cc2)C1	?	i	22%	10µM*	?	?	9.7µM*	11µM*	-11%	9.7µM*
COCCOC1CN(C2CCN(C(=O)c3ccc4cc[nH]c4c3)CC2)C12CCCCC2 (stereo not given)	1%	.	8%	.	?	-11%	.	.	.	.
CCCNC(=O)NC[C@@H]1C=C(C)[C@H](Cc2nc3ccc(C(=O)OC)cc3[nH]2)C[C@H]1C(C)C	-15%	i	-1%	-26%	?	?	.	.	.	.
O=C(NCC(F)(F)F)c1ccc2nc(-c3ccncc3)oc2c1	15%	.	61%	.	?	?	.	.	.	.
O=C(Nc1ccc(C2(C(=O)NCC3CC3)CCCCC2)cc1)C1CC1	3%	i	6%	4%	-4%	-8%	.	.	.	.
O=C(c1ccncc1)N1CC2CCC(C1)N2Cc1cccc(-c2ccsc2)c1	-9%	.	-2%	.	-25%	?	.	.	.	.
CC1=C(C(=O)OC(C)C)C(c2ccccc2Cl)N2C(CC(=O)N3CCCC3)=CSC2=N1 (stereo not given)	-27%	i	-31%	13µM*	-14%	?	24µM*	22µM*	-2%	?
COC(=O)N1CCC(N2C(=O)c3c(c(C)nn3-c3ccccc3)C2C(C)C)CC1 (stereo not given)	.	.	.	.	-21%	?	.	.	.	.
O=C1NC(=NC2CCCC2)C2(CCN(CC3CC3)C2)N1c1cc(F)cc(F)c1 (stereo not given)	-14%	.	-28%	.	?	?	.	.	.	.
COc1ccc(-c2cccc(C(=O)N3CCN(C(=O)N(C)C)CC3)c2)nn1	.	.	.	.	-24%	-12%	.	.	.	.
O=C1NC(=NC2CCCC2)C2(CCCN(Cc3cccnc3)C2)N1c1cc(F)cc(F)c1 (stereo not given)	0%	.	-4%	.	25µM*	2%	-16%	0%	3%	-8%
CCOc1ccccc1NC(=O)c1cc2n(n1)CC(c1ccc(Cl)cc1)OC2 (stereo not given)	3%	i	-1%	3%	-2%	0%	.	.	.	.
COc1cccc(F)c1-c1ncc2c(n1)OCCN(CC1CC1)C2=O	-16%[87.6 µM]	i	9%[87.6 µM]	2%[70.6 µM]	?	4%[172 µM]	.	.	.	.
Cc1nn2c(c1-c1ccccc1[S+](C)(=O)[O-])N(CCCc1ccccc1)CCC2	?	i	?	18µM*	?	?	5.6µM*	25µM*	3%[86.2 µM]	4.4µM*
O=C(O)c1ccc(CN2CC[C@@H](c3ccc4ccccc4c3)[C@H](O)C2)cc1	1%	i	6%	0%	i	0%	.	.	.	.
CN1C[C@@H](NC(=O)Nc2ccccc2)C[C@H]1c1nc(-c2ccccc2)no1	2%[87.6 µM]	i	49%[87.6 µM]	-10%[70.6 µM]	-34%[138 µM]	?	.	.	.	.
CC(C)NC(=O)c1nc2sccn2c1-c1ccc(F)cc1	-5%[87.6 µM]	.	-7%[87.6 µM]	.	-33%[138 µM]	-16%[172 µM]	.	.	.	.
O=C(c1nnn2c1COC(c1ccc(Cl)cc1)C2)N1CCN(C(=O)c2c(F)cccc2F)CC1 (stereo not given)	-13%	i	-14%	?	?	?	?	?	0%	?
COc1cccc(-c2noc(COc3ccc(C(C)(C)C)cc3)n2)c1	6%	.	4%	.	.	.	.	.	.	.
C[S+](=O)([O-])c1ccc(-c2nnc3ccc(C(=O)NCc4ccc(Cl)cc4)cn23)cc1	1%	.	-1%	.	?	-6%	.	.	.	.
COc1cccc(-c2cc(C3CCN(S(=O)(=O)c4ccc(C(C)=O)cc4)CC3)[nH]n2)c1	-14%	i	-21%	14µM*	?	?	24µM*	24µM*	-2%	24µM*
CC1=C(C(=O)OC(C)C)C(c2ccccc2Cl)N2C(CC(=O)N3CCOCC3)=CSC2=N1 (stereo not given)	-23%	i	25%	14µM*	-31%	?	?	?	2%	?
CCc1ccc(CN2CCC(O)(Cc3cc(-c4cccc(OC)c4)no3)CC2)o1	-1%	i	-1%	-23%	?	?	-28%	-21%	-1%	?
CCC(C)NC(=O)N1CC(Oc2ccc(-c3noc(COC)n3)cc2)C1 (stereo not given)	-4%	.	-13%	.	?	?	.	.	.	.
SMILES	SNCA viab count	Luciferase inh	SNCA expr inh	NPR1 antag	NIH3T3 tox	HEK293 tox	Npr1 antag conf	Npr2 selectivity	FLuc inh counter	GloSensor ctrl
COc1ccc(-c2cc(N3CCCC(NC(=O)c4ccccn4)C3)n[nH]2)cc1 (stereo not given)	-21%	?	-2%	-13%	-26%	?	.	.	.	.
O=C(NCC1CC1)c1nc2c(o1)CCN(Cc1ccc3c(c1)CCO3)CC2	2%[87.6 µM]	i	4%[87.6 µM]	25µM*	?	?	44µM*	?	2%[86.2 µM]	35µM*
CCN(CC)C(=O)c1csc(N2CCN(c3cccc(Cl)c3)CC2)n1	-15%	i	?	16µM*	?	?	24µM*	22µM*	5%	22µM*
O=C(Nc1ccon1)[C@@H]1C[C@@H](c2ccc(F)cc2)N(Cc2ccccc2)C1	?	i	-11%[87.6 µM]	16µM*	?	32µM*	31µM*	20µM*	2%[86.2 µM]	18µM*
CCc1nc2c(c(-c3ccc(Cl)cc3)n1)CCN(Cc1ccc(OC)cc1)CC2	-4%	i	-20%	2%	?	?	.	.	.	.
CCc1cc(N2CCOC(c3ccc4cc(OC)ccc4c3)C2)nc(C)n1 (stereo not given)	-2%	i	17%	11µM*	?	35µM*	22µM*	22µM*	?	17µM*
Cc1cc(=O)n(CC(=O)Nc2cccc(C(F)(F)F)c2)c(N2CCC(C)CC2)n1	-10%	i	?	10µM*	22µM*	35µM*	12µM*	14µM*	4%	11µM*

Screening data from PubChem BioAssay.
